Assay results as given in PubChem BioAssay (NCI).
About 83,000 compounds went through this panel and 20% of them were active in at least one assay; those are over-represented in the sample as a whole.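 The test compound was applied at a single concentration to cells in 96-well plates for 48 hours, and percent growth was recorded.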 A number with no mark means an inactive call. Active and inactive are the calls of the source. Rule for the calls: active = growth percent below 10; inactive = the rest.

Legend:
Test in all cases: NCI-60 one-dose screen, 48 h (100 = growth as untreated, 0 = no growth, -100 = all killed)
[1] = test system: T-47D breast; conditions: 10 µM unless noted
[2] = test system: BT-549 breast; conditions: 10 µM unless noted
[3] = test system: MDA-MB-435 melanoma; conditions: 10 µM unless noted
[4] = test system: MCF7 breast; conditions: 10 µM unless noted
[5] = test system: HCT-116 colon; conditions: 10 µM unless noted
[6] = test system: KM12 colon; conditions: 10 µM unless noted
[7] = test system: HCC-2998 colon; conditions: 10 µM
[8] = test system: SW-620 colon; conditions: 10 µM unless noted

| Structure (SMILES) | growth [1] | growth [2] | growth [3] | growth [4] | growth [5] | growth [6] | growth [7] | growth [8] |
| --- | --- | --- | --- | --- | --- | --- | --- | --- |
| COc1ccc(S(=O)(=O)N(C(C)=O)c2ccccc2/C=C/c2cc[n+]([O-])cc2)cc1 | 27.2% | 16.2% | -50.8% (active) | 15.2% | 5.12% (active) | 14% | – | – |
| CCN1CCN(Cc2ccc(Cc3ncc(F)c(-c4cc(F)c5nc(C)n(C(C)C)c5c4)n3)nc2)CC1 | 65.2% | 61% | 45.9% | 25.1% | 5.58% (active) | 28% | 54.7% | – |
| N#CC[C@H](C1CCCC1)n1cc(-c2ncnc3[nH]ccc23)cn1 | 72% | 77.9% | 69.8% | 41.5% | 39.4% | 19.1% | 85.8% | – |
| Cc1cnc(NC(=O)Nc2cc(Br)c(C)cc2OC[C@@H]2CNCCO2)cn1 | -46.5% (active) | 23.6% | -36.2% (active) | 2% (active) | 10.4% | 15% | 12% | – |
| CCCCCCCC(=O)SCC/C=C/[C@@H]1CC(=O)NCc2cccc(n2)C2=N[C@@](C)(CS2)C(=O)N[C@@H](C(C)C)C(=O)O1 | -14.1% (active) | 32% | -9.48% (active) | 15.5% | -27.7% (active) | 3.74% (active) | -73.4% (active) | – |
| COc1cc(NC2CCC(=O)N2c2ccc(Cl)cc2Cl)cc(OC)c1OC (stereo not given) | 98.3% | 109% | 94.9% | 96.6% | 97.1% | – | 95.7% | – |
| COC(=O)[C@]12CC[C@@H](C)[C@H](C)[C@@H]1C1=CC[C@@H]3[C@@]4(C)C[C@@H](OC(=O)/C=C/c5ccccc5)[C@H](O)[C@@](C)(CO)[C@@H]4[C@H](O)C[C@@]3(C)[C@]1(C)CC2 | 13.2% | 34.4% | 11.5% | 14.3% | – | -2.35% (active) | -41.8% (active) | -58.6% (active) |
| COc1ccc(C2CC(=O)c3c(O)c(OC)c(OC)c(OC)c3O2)c(O)c1 (stereo not given) | 57.8% | 60.6% | -33.7% (active) | 32.5% | – | 19.9% | – | 26.2% |
| CNC(=O)c1cc(Oc2cccc3nc(Nc4ccc(Cl)c(F)c4)ccc23)ccn1 | 51.3% | 63.8% | 86.4% | 76.2% | 45.4% | – | 82.5% | – |
| CC1(C)NC(=O)c2[nH]c3c(Cl)c(Cl)ccc3c2C1C#N (stereo not given) | 59.2% | 73.3% | 88.1% | 87% | – | 93.4% | – | 105% |
| C[C@]12O[C@H](C[C@]1(O)CO)n1c3ccccc3c3c4c(c5c6ccccc6n2c5c31)CNC4=O | -24.4% (active) | -68.5% (active) | -80.1% (active) | -55.2% (active) | 0.7% (active) | -18.5% (active) | -49.6% (active) | – |
| COc1cc2c(c(OC)c1)C1c3ccccc3NC(=O)N1CC2 (stereo not given) | 44% | 50.3% | -48.8% (active) | 18.1% | – | 26.2% | 53.4% | 20.5% |
| COC(=O)[C@H](Cc1ccc(O)cc1)NC(=O)[C@@H](OC)[C@@H]1Cc2cc3cc(OC4CC(OC5CC(O)C(O)C(C)O5)C(O)C(C)O4)c(C)c(O)c3c(O)c2C(=O)[C@H]1OC1CC(OC2CC(OC3CC(C)(O)C(O)C(C)O3)C(O)C(C)O2)C(O)C(C)O1 (stereo not given in full) | 4.63% (active) | -36.9% (active) | -26.8% (active) | 8.15% (active) | 4.11% (active) | 5.68% (active) | – | – |
| C=CCN(/C=C1/C(=O)O[C@H](COC)[C@@]2(C)C1=C(O)C(=O)C1=C2[C@H](OC(C)=O)C[C@]2(C)C(=O)CC[C@@H]12)CC=C | -10.6% (active) | -7.68% (active) | 21.4% | 11.8% | 14.6% | 22.4% | -20.4% (active) | – |
| COc1ccc2c(c1OC)C(=O)O[C@@H]2[C@H]1c2c(c(C#CC#Cc3ccc(F)c(F)c3)c3c(c2OC)OCO3)CCN1C | 69.6% | 78.2% | 89.7% | 94% | 59.8% | 83% | 88.5% | – |
| CC(=Nc1ccccc1)C1=C(O)C(Cc2ccccc2)NC1=O (stereo not given) | 67.6% | 13.9% | -27.3% (active) | 9.54% (active) | 2.49% (active) | – | -20.6% (active) | – |
| COCCOc1cnc2ccn([C@H](C)c3nnc4c(F)cc(-c5cnn(C)c5)cn34)c(=O)c2c1 | 94.6% | 105% | 60% | 103% | – | 28.3% | – | 35.5% |
| CCc1nc2ccc(Cc3ccc(C(=O)NO)cc3)cc2c(=O)n1CCc1ccccc1 | -7.19% (active) | -31.2% (active) | -73.7% (active) | 4.69% (active) | -55% (active) | -58.9% (active) | -74.8% (active) | – |

| Structure (SMILES) | growth [1] | growth [2] | growth [3] | growth [4] | growth [5] | growth [6] | growth [7] | growth [8] |
| --- | --- | --- | --- | --- | --- | --- | --- | --- |
| O=CC(OC(=O)c1ccccc1)C(OC(=O)c1ccccc1)C(COC(c1ccccc1)(c1ccccc1)c1ccccc1)OC(=O)c1ccccc1 (stereo not given) | 25.6% | 65.6% | 45.7% | 36.6% | 7.51% (active) | 61% | 96.6% | – |
| NC[C@@](O)(c1ccc(Cl)cc1)c1ccc(-c2cn[nH]c2)cc1 | -57.9% (active) | 14.6% | 12.2% | -22.2% (active) | 0.471% (active) | – | – | – |
| COc1ccc(Cl)c(Nc2nc3ccccc3nc2NS(=O)(=O)c2cccc(NC(=O)C(C)(C)N)c2)c1 | -19.8% (active) | 28% | 53.5% | 20.3% | 47% | 53.1% | 54.8% | – |
| Clc1ccc(Nc2nccc(Nc3ccc4[nH]ncc4c3)n2)cc1 | 30.1% | 53% | 55.8% | 25% | 39.4% | 9.06% (active) | 94.3% | – |
| Cc1cn(-c2cc(NC(=O)c3ccc(C)c(Nc4nccc(-c5cnccn5)n4)c3)cc(C(F)(F)F)c2)cn1 | 66.7% | 98.8% | 23.2% | 69% | 42.6% | 46.4% | – | – |
| Cc1ccc2oc(=O)cc(-c3cc(-c4cc5ccccc5oc4=O)nc(N)c3C#N)c2c1 | 59.7% | 57.2% | 65.7% | 78.1% | 51.4% | 65.7% | 93% | – |
| Clc1ccc2c(NCCNc3nc(N4CCCC4)nc4ccccc34)ccnc2c1 | -14% (active) | -11.3% (active) | -41.3% (active) | 28.5% | -63.6% (active) | 10.9% | 7.18% (active) | – |
| Cc1cc2c3c(cccc3c1)C(=O)c1ccccc1-2 | 92.1% | 95.3% | 103% | 82% | – | 93.3% | 98.2% | 94.7% |
| Oc1ccc(/C=N/Nc2nnc(N/N=C/c3ccc(O)cc3O)c3ccccc23)c(O)c1 | -53.2% (active) | -23.6% (active) | -6.07% (active) | -57.2% (active) | – | -73.2% (active) | – | -1.28% (active) |
| CNC(=O)c1cc(Oc2cccc3nc(Nc4ccc(Oc5ccccc5)cc4)ccc23)ccn1 | 43.3% | 57.2% | 66.1% | 43.2% | 48% | 67.8% | 94% | – |
| Cc1cc2c(-c3nc4ccccn4c3Nc3cccc4ccccc34)c(O)c(O)cc2c(O)c1-c1c(C)cc2c(-c3nc4ccccn4c3Nc3cccc4ccccc34)c(O)c(O)cc2c1O | 15.5% | 27.9% | 21.6% | 14.7% | -5.99% (active) | 20.1% | 41.8% | – |
| COC(=O)CC[C@@H](C)[C@H]1CC[C@H]2C3CC[C@@H]4C[C@@H]5CC[C@]4(C)[C@@]3(O5)[C@H](Br)[C@@H](Br)[C@]12C (stereo not given in full) | 73.7% | 102% | 93.8% | 87.7% | 74.2% | 99.8% | 94.8% | – |
| Cc1sc2c(c1C)c(=O)nc1c(-c3nc(-c4ccccc4)cs3)n[nH]n12 | 83.9% | 110% | 107% | 91.2% | 100% | 99.4% | 101% | – |
| O=C(c1c(F)ccc(NS(=O)(=O)N2CC[C@@H](F)C2)c1F)c1c[nH]c2ncc(-c3cnc(C4CC4)nc3)cc12 | 9.33% (active) | 61.6% | 16.8% | 61.3% | – | 54.4% | – | 66.6% |
| Nc1nc(=S)c2ncn(C3OC(COC(=O)c4ccc(Cl)cc4)C(OC(=O)c4ccc(Cl)cc4)C3OC(=O)c3ccc(Cl)cc3)c2[nH]1 (stereo not given) | 59.6% | 113% | 103% | 59.8% | – | 83.9% | – | 100% |
| O=C1CCC(=O)CC1 | 102% | – | 102% | 101% | – | 106% | 99.9% | 103% |
| CCCCCCCCCNCCCCCCCCC | 57.7% | – | 47.6% | 13.4% | 20.2% | 22.6% | 23.8% | 41.5% |
